# Assay results published in the supplement of paper PMC4166925.
# ± gives the standard deviation of the averaged measurements. Over roughly 33,000 sequences, “E-score (dimensionless, -0.5 to 0.5)” has its median near -0.046; the highest 2% begin near 0.36. The sample holds the highest values, similar sequences and a random draw of the others, so the mix is not that of the screen.
# Tested on: T1, SpTbr T-box DNA-binding domain (GST fusion)
# T1 sequence: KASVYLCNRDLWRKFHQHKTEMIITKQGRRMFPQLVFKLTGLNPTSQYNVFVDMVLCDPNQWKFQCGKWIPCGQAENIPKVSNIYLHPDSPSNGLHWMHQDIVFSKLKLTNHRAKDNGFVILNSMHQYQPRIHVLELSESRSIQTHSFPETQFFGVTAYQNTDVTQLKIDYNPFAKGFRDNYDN
# Assay: PBM E-score of 8-mer (E-score (dimensionless, -0.5 to 0.5)); Tbr is Tbrain of the sea star Patiria miniata (Pm) or the sea urchin Strongylocentrotus purpuratus (Sp); higher = stronger binding preference
# Details: the construct has about 5 more residues each side
# Outline: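 GST-fused Tbr T-box DNA-binding domains (the whole T-box plus about five flanking residues) were expressed in BL21 E. coli at 20 °C and purified by glutathione affinity chromatography. Universal Agilent oligonucleotide arrays were made double-stranded by primer extension, incubated with 200 nM protein in PBS (pH 7.5), then scanned and quantified. Every ungapped 8-mer was scored from probe intensities. The Universal PBM Analysis Suite gave each word an enrichment E-score, averaged over duplicate arrays.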
row,Sequence,PBM E-score of 8-mer
1,CCTGACAA,0.153 ± 0.0094
2,CACCTAGA,0.294 ± 0.073
3,AGGTGACG,0.453 ± 0.0078
4,GACACGTC,0.333 ± 0.0087
5,ATGTGGAA,0.0153 ± 0.034
6,ACGCGCCG,0.227 ± 0.11
7,AGGTGGCG,0.401 ± 0.011
8,ACACCGGT,0.246 ± 0.055
9,AATTGGGA,-0.0875 ± 0.07
10,GACACCCA,0.374 ± 0.032
11,CCACCACC,0.101 ± 0.038
12,TATGTCAA,0.159 ± 0.0082
13,GGCCACAA,0.0675 ± 0.11
14,CGGTGAGA,0.257 ± 0.012
15,AACTGTGA,0.376 ± 0.011
16,CAATTGAG,-0.2 ± 0.036
17,ACACACTC,0.307 ± 0.019
18,CTGCCAAG,0.105 ± 0.03
19,GGAATGCC,-0.187 ± 0.06
20,GCGTGACA,0.345 ± 0.023
21,AGCAGGTA,-0.132 ± 0.031
22,GTTCGCGA,0.389 ± 0.0052
23,CTCCACAC,0.37 ± 0.0083
24,AAGCTTAG,-0.108 ± 0.11
25,CTTAACAC,0.429 ± 0.017

row,Sequence,PBM E-score of 8-mer
1,AAGTGAGA,0.4 ± 0.018
2,GTTGTCAA,0.3671 ± 0.0033
3,ACACCTGG,0.44 ± 0.029
4,ATACCTTA,0.1245 ± 0.00057
5,ACTCACAC,0.469 ± 0.0082
6,GCTTGCTA,-0.156 ± 0.02
7,CGATGACG,0.0899 ± 0.049
8,AGACACCT,0.4345 ± 0.003
9,AAAAGGTA,-0.207 ± 0.011
10,GGTGCATA,0.0222 ± 0.011
11,GGTCGCAA,0.208 ± 0.029
12,CCGCAGAC,-0.143 ± 0.042
13,ACACTCTA,0.325 ± 0.017
14,CACCTCAC,0.444 ± 0.012
15,CTGACAGC,0.318 ± 0.0042
16,CCGAAATC,-0.048 ± 0.0049
17,AATGTGTG,0.4245 ± 0.0035
18,GTGTGGAA,0.3848 ± 0.0012
19,GAATCAGA,-0.0679 ± 0.055
20,ACAACGAT,-0.00065 ± 0.016
21,ACTCGACA,0.24 ± 0.029
22,ACACTTCA,0.412 ± 0.0084
23,GGTGCAAC,0.176 ± 0.012
24,GCTCATAC,-0.0299 ± 0.01
25,GACACCAA,0.327 ± 0.024

row,Sequence,PBM E-score of 8-mer
1,GGTAACAC,0.435 ± 0.0032
2,AACCTAAC,-0.0237 ± 0.04
3,ACCTTAGA,0.0853 ± 0.026
4,CGTTCACC,0.0843 ± 0.012
5,AATCGCGT,0.194 ± 0.039
6,GAGGATGC,-0.0317 ± 0.049
7,ATCTCACG,0.29 ± 0.012
8,GATCGAGA,0.00394 ± 0.097
9,ACAGGTTA,0.257 ± 0.043
10,CCAATAAC,-0.0379 ± 0.13
11,CGTTCGCA,0.411 ± 0.0075
12,GATCGTGA,0.173 ± 0.054
13,CAACACGG,0.0142 ± 0.003
14,AGGCCAAC,-0.0875 ± 0.028
15,ACTAACAA,0.152 ± 0.039
16,CATCTCTA,-0.0506 ± 0.074
17,ATGTGAAA,0.263 ± 0.03
18,ATCACTTA,0.0863 ± 0.053
19,GTTGTCTA,-0.123 ± 0.027
20,ACACCCCG,0.35 ± 0.018
21,GCCGGTCC,-0.235 ± 0.075
22,CCACCTCG,0.228 ± 0.019
23,AGCCTACC,-0.245 ± 0.012
24,GTTGACCA,0.142 ± 0.036
25,AGATCTCA,0.098 ± 0.054

row,Sequence,PBM E-score of 8-mer
1,TAGTGTGA,0.453 ± 0.011
2,GCAATCGC,0.212 ± 0.0066
3,AGCTGTCA,0.382 ± 0.022
4,CCTGGAGC,-0.16 ± 0.026
5,ACACGTGA,0.283 ± 0.011
6,CGCGAACG,0.422 ± 0.013
7,ACCCCCTC,-0.0672 ± 0.037
8,CCTGTCAC,0.3163 ± 0.0011
9,ATGTGCGC,0.211 ± 0.054
10,CTCCACAG,-0.0194 ± 0.034
11,ACTTAGAG,-0.0957 ± 0.015
12,ATTTCACG,0.293 ± 0.04
13,GAGTAAAC,-0.0192 ± 0.019
14,AGGCGCAT,-0.182 ± 0.024
15,ACACTTAT,0.402 ± 0.0068
16,ACACAGTA,0.116 ± 0.02
17,AACACAGC,0.115 ± 0.086
18,CGCACCTC,0.453 ± 0.016
19,TATGTGAA,0.17 ± 0.07
20,TGTGAACA,0.445 ± 0.0018
21,AGTAATCG,0.087 ± 0.023
22,GACAATGA,0.176 ± 0.0013
23,TGACGTAA,-0.098 ± 0.019
24,GGCGTGCA,0.0836 ± 0.055
25,GGAGCGCC,0.0178 ± 0.0015

row,Sequence,PBM E-score of 8-mer
1,AGCAGAGA,-0.259 ± 0.039
2,ACACCTGT,0.4669 ± 0.0038
3,CGTGTCGA,0.264 ± 0.013
4,ACTCATAA,-0.0942 ± 0.0043
5,GCTTGACA,0.258 ± 0.034
6,CGGCGCCC,0.0161 ± 0.043
7,AACACCGG,0.118 ± 0.015
8,AACTGTTA,0.284 ± 0.03
9,AACCACGG,0.0188 ± 0.11
10,ATTCTGTG,-0.0566 ± 0.036
11,GAGTGTGC,0.296 ± 0.015
12,GCGAGATA,0.105 ± 0.0039
13,AGGAGGGG,0.0237 ± 0.0028
14,ATGTGACG,0.285 ± 0.026
15,GATAACAA,0.27 ± 0.027
16,ACCTACTA,0.17 ± 0.057
17,ATCGCAAG,0.177 ± 0.03
18,AGTGCGTA,0.0849 ± 0.013
19,CTTCACGA,0.167 ± 0.043
20,CACACTCG,0.426 ± 0.019
21,CAACAAGG,0.0674 ± 0.0062
22,AGCCACAA,0.0237 ± 0.048
23,CTAGGTTA,-0.16 ± 0.08
24,CGCACCAA,0.2705 ± 0.0014
25,AGCCAATG,-0.218 ± 0.056

row,Sequence,PBM E-score of 8-mer
1,AGATCCAT,-0.205 ± 0.039
2,GACCTTCC,-0.00679 ± 0.036
3,CCCATCAC,0.189 ± 0.031
4,ACCGACAC,0.373 ± 0.0082
5,GAGCCCCA,-0.124 ± 0.065
6,CCTTTGAG,-0.17 ± 0.018
7,CGTAGTGC,-0.0779 ± 0.017
8,GACATTGC,0.0656 ± 0.018
9,CCTGTGAG,0.24582 ± 4.2e-05
10,ACACATAA,0.269 ± 0.016
11,CTCGCTAA,0.232 ± 0.043
12,CTGGTGTC,0.312 ± 0.033
13,AAAGCAAA,0.00628 ± 0.091
14,GGGTGTCA,0.475 ± 0.0055
15,CGGCCGAA,-0.16 ± 0.027
16,AAGCGCGA,0.369 ± 0.007
17,CATGAAGC,-0.112 ± 0.013
18,CTTAGTGA,0.0752 ± 0.0019
19,AGGCAGAT,-0.0669 ± 0.075
20,AAGGTTAG,-0.0571 ± 0.0011
21,CCAGGTGC,0.3516 ± 0.00069
22,CCAAGAGC,-0.28 ± 0.06
23,CACAGGTC,0.198 ± 0.045
24,AACACGAT,0.291 ± 0.022
25,AAGTGCCA,0.4045 ± 0.0038

row,Sequence,PBM E-score of 8-mer
1,GTGAGAGA,0.339 ± 0.0054
2,ACGGCTCA,-0.0392 ± 0.022
3,ACTAGGAT,-0.2518 ± 0.0023
4,GCCGGATA,-0.321 ± 0.0046
5,CGGTGTCA,0.398 ± 0.02
6,AACTTCAC,0.147 ± 0.036
7,AAACTTCT,-0.146 ± 0.1
8,GACCACTC,0.0231 ± 0.029
9,AGTGCTAT,0.243 ± 0.079
10,GACGCCTC,0.328 ± 0.017
11,ACCCATTC,-0.15 ± 0.062
12,CGTCCTGC,-0.234 ± 0.0096
13,CTCAAGGC,-0.137 ± 0.013
14,CCTGACAG,0.121 ± 0.0013
15,CCGACACC,0.438 ± 0.0068
16,GGTCTCGA,-0.115 ± 0.014
17,ATTAACAC,0.45 ± 0.015
18,AGGCCCGC,-0.15 ± 0.036
19,ATAACACG,0.303 ± 0.033
20,ATCGCGAT,0.364 ± 0.011
21,CGCGAAAA,0.347 ± 0.04
22,GTCACGCA,0.279 ± 0.017
